Reference: publication PMC11062922 (Nature Chemical Biology, 2023)

The compounds below were run on MELK. Conditions: read-out: apparent Kd; compound concentrations:100 nM and 1000 nM (sheet 'Samples'); n = 1.
Design: species or system human, MV4-11 + K-562 + COLO205 + SK-N-BE2 + OVCAR-8
For `NCCNS(=O)(=O)c1ccc(-c2ccnc3[nH]ccc23)cc1` [GSK977617A], the potency estimated from few doses was 866 nM. Work on `O=C1NC(=O)C(N2CCc3ccccc32)=C1c1ccccc1Cl` [SB-373598] yielded a potency estimated from few doses of 1000 nM. For `Cl.Cl.NCC(C(=O)Nc1cc(Br)c(-c2ccnc3[nH]ccc23)s1)c1ccccc1.NCC(C(=O)Nc1cc(Br)c(-c2ccnc3[nH]ccc23)s1)c1ccccc1` (stereo not drawn) [GSK1269851A], the potency estimated from few doses was 2320 nM. For `CNC(=O)c1ccccc1Nc1nc(Nc2ccc(N3CCOCC3)cc2)ncc1Cl.Cl` [GSK1576028A], the potency estimated from few doses was 2220 nM.

What follows are compounds tested on MTOR. Conditions: read-out: apparent Kd; compound concentrations:100 nM and 1000 nM (sheet 'Samples'); n = 1.
Design: species or system human, MV4-11 + K-562 + COLO205 + SK-N-BE2 + OVCAR-8
Work on `O=C1NC(=O)C(N2CCc3ccccc32)=C1c1ccccc1Cl` [SB-373598] yielded a potency estimated from few doses of 461 nM. `CN1C[C@@H]2Cn3c(c(C4=C(c5cn(C)c6ccccc56)C(=O)NC4=O)c4ccccc43)C[C@H]2C1.Cl` [RO0320234-001] showed a potency estimated from few doses of 186 nM. Compound `Cc1ccc2c(-c3ccncc3)c(-c3ccc(F)cc3)nn2c1.Cl` [GW461484A] has a potency estimated from few doses of 571 nM.

These compounds were tested on MYLK3. Conditions: read-out: apparent Kd; compound concentrations:100 nM and 1000 nM (sheet 'Samples'); n = 1.
Design: species or system human, MV4-11 + K-562 + COLO205 + SK-N-BE2 + OVCAR-8
Work on `NCCNS(=O)(=O)c1ccc(-c2ccnc3[nH]ccc23)cc1` [GSK977617A] yielded a potency estimated from few doses of 996 nM. `O=C1NC(=O)C(N2CCc3ccccc32)=C1c1ccccc1Cl` [SB-373598] was tested, and the potency estimated from few doses was 974 nM. `CNC(=O)c1ccccc1Nc1nc(Nc2ccc(N3CCOCC3)cc2)ncc1Cl.Cl` [GSK1576028A] gave a potency estimated from few doses of 786 nM.

These compounds were tested on NUAK1. Conditions: read-out: apparent Kd; compound concentrations:100 nM and 1000 nM (sheet 'Samples'); n = 1.
Design: species or system human, MV4-11 + K-562 + COLO205 + SK-N-BE2 + OVCAR-8
In the case of `NCCNS(=O)(=O)c1ccc(-c2ccnc3[nH]ccc23)cc1` [GSK977617A], the potency estimated from few doses is reported as 1100 nM. Compound `O=C1NC(=O)C(N2CCc3ccccc32)=C1c1ccccc1Cl` [SB-373598] has a potency estimated from few doses of 287 nM. In the case of `Cl.Cl.NCC(C(=O)Nc1cc(Br)c(-c2ccnc3[nH]ccc23)s1)c1ccccc1.NCC(C(=O)Nc1cc(Br)c(-c2ccnc3[nH]ccc23)s1)c1ccccc1` (stereo not drawn) [GSK1269851A], the potency estimated from few doses is reported as 1200 nM. For `CC(C)N1CCC(n2cnc(-c3ccc(F)cc3)c2-c2ccnc(N)n2)CC1` [SB-223132], the potency estimated from few doses was 1160 nM. `CNC(=O)c1ccccc1Nc1nc(Nc2ccc(N3CCOCC3)cc2)ncc1Cl.Cl` [GSK1576028A] gave a potency estimated from few doses of 92.2 nM. For `Cc1ccc2c(-c3ccncc3)c(-c3ccc(F)cc3)nn2c1.Cl` [GW461484A], the potency estimated from few doses was 1590 nM.

What follows are compounds tested on NUAK2. Conditions: read-out: apparent Kd; compound concentrations:100 nM and 1000 nM (sheet 'Samples'); n = 1.
Design: species or system human, MV4-11 + K-562 + COLO205 + SK-N-BE2 + OVCAR-8
In the case of `O=C1NC(=O)C(N2CCc3ccccc32)=C1c1ccccc1Cl` [SB-373598], the potency estimated from few doses is reported as 780 nM. `CNC(=O)c1ccccc1Nc1nc(Nc2ccc(N3CCOCC3)cc2)ncc1Cl.Cl` [GSK1576028A] was tested, and the potency estimated from few doses was 1370 nM. For `CN1C[C@@H]2Cn3c(c(C4=C(c5cn(C)c6ccccc56)C(=O)NC4=O)c4ccccc43)C[C@H]2C1.Cl` [RO0320234-001], the potency estimated from few doses was 843 nM.

What follows are compounds tested on PAK4. Conditions: read-out: apparent Kd; compound concentrations:100 nM and 1000 nM (sheet 'Samples'); n = 1.
Design: species or system human, MV4-11 + K-562 + COLO205 + SK-N-BE2 + OVCAR-8
`NCCNS(=O)(=O)c1ccc(-c2ccnc3[nH]ccc23)cc1` [GSK977617A] showed a potency estimated from few doses of 652 nM. With `O=C1NC(=O)C(N2CCc3ccccc32)=C1c1ccccc1Cl` [SB-373598] the potency estimated from few doses was 298 nM. In the case of `Cl.Cl.NCC(C(=O)Nc1cc(Br)c(-c2ccnc3[nH]ccc23)s1)c1ccccc1.NCC(C(=O)Nc1cc(Br)c(-c2ccnc3[nH]ccc23)s1)c1ccccc1` (stereo not drawn) [GSK1269851A], the potency estimated from few doses is reported as 736 nM. `CC(C)N1CCC(n2cnc(-c3ccc(F)cc3)c2-c2ccnc(N)n2)CC1` [SB-223132] showed a potency estimated from few doses of 726 nM. For `CCn1c(-c2nonc2N)nc2c(C#CC(C)(C)O)nc(OCCNC)cc21.Cl` [GSK949675A], the potency estimated from few doses was 736 nM. For `Cc1cccc(Nc2nc(N[C@H]3CCCC[C@H]3N)ncc2C(N)=O)c1.Cl` [GSK986310C], the potency estimated from few doses was 322 nM. Compound `CN1C[C@@H]2Cn3c(c(C4=C(c5cn(C)c6ccccc56)C(=O)NC4=O)c4ccccc43)C[C@H]2C1.Cl` [RO0320234-001] has a potency estimated from few doses of 558 nM. `CCn1c(-c2nonc2N)nc2c(C#CC(C)(C)O)nc(OCCN)cc21.CCn1c(-c2nonc2N)nc2c(C#CC(C)(C)O)nc(OCCN)cc21.Cl.Cl` [GSK902056A] gave a potency estimated from few doses of 677 nM. Work on `Cc1ccc2c(-c3ccncc3)c(-c3ccc(F)cc3)nn2c1.Cl` [GW461484A] yielded a potency estimated from few doses of 888 nM.

The compounds below were run on PAK6. Conditions: read-out: apparent Kd; compound concentrations:100 nM and 1000 nM (sheet 'Samples'); n = 1.
Design: species or system human, MV4-11 + K-562 + COLO205 + SK-N-BE2 + OVCAR-8
In the case of `NCCNS(=O)(=O)c1ccc(-c2ccnc3[nH]ccc23)cc1` [GSK977617A], the potency estimated from few doses is reported as 1310 nM. In the case of `O=C1NC(=O)C(N2CCc3ccccc32)=C1c1ccccc1Cl` [SB-373598], the potency estimated from few doses is reported as 419 nM. Compound `Cl.Cl.NCC(C(=O)Nc1cc(Br)c(-c2ccnc3[nH]ccc23)s1)c1ccccc1.NCC(C(=O)Nc1cc(Br)c(-c2ccnc3[nH]ccc23)s1)c1ccccc1` (stereo not drawn) [GSK1269851A] has a potency estimated from few doses of 710 nM. For `CN1C[C@@H]2Cn3c(c(C4=C(c5cn(C)c6ccccc56)C(=O)NC4=O)c4ccccc43)C[C@H]2C1.Cl` [RO0320234-001], the potency estimated from few doses was 111 nM.

These compounds were tested on PHKG2. Conditions: read-out: apparent Kd; compound concentrations:100 nM and 1000 nM (sheet 'Samples'); n = 1.
Design: species or system human, MV4-11 + K-562 + COLO205 + SK-N-BE2 + OVCAR-8
In the case of `O=C1NC(=O)C(N2CCc3ccccc32)=C1c1ccccc1Cl` [SB-373598], the potency estimated from few doses is reported as 872 nM. `Cl.Cl.NCC(C(=O)Nc1cc(Br)c(-c2ccnc3[nH]ccc23)s1)c1ccccc1.NCC(C(=O)Nc1cc(Br)c(-c2ccnc3[nH]ccc23)s1)c1ccccc1` (stereo not drawn) [GSK1269851A] showed a potency estimated from few doses of 2300 nM. For `CN1C[C@@H]2Cn3c(c(C4=C(c5cn(C)c6ccccc56)C(=O)NC4=O)c4ccccc43)C[C@H]2C1.Cl` [RO0320234-001], the potency estimated from few doses was 2180 nM. For `Cc1ccc2c(-c3ccncc3)c(-c3ccc(F)cc3)nn2c1.Cl` [GW461484A], the potency estimated from few doses was 1600 nM.
